# Data reported in PubChem BioAssay (EPA / NIEHS).
# The source made the active and inactive calls. Rule for the calls: active = hit-call score of the fitted dose curve at least 0.9, where 1 is the maximum; inactive = score below 0.9.
# Tests used:
# Conditions in all cases: mRNA level, 48 h; actives raise or lower the signal
# [1] = read-out: Peroxisomal acyl-coenzyme A oxidase 1 (ACOX1) gene, ACOX1 (gene 51); assay: LTEA_HepaRG_ACOX1: Life Technologies and Expression Analysis (LTEA) Assay for Peroxisomal acyl-coenzyme A oxidase 1 (ACOX1) gene using HepaRG (AID 2283467)
# In short: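 Differentiated human HepaRG cells were exposed in duplicate for 48 h in serum-free induction medium to eight half-log concentrations up to 100 uM in 0.5% DMSO. ACOX1 mRNA was then quantified by TaqMan qRT-PCR, normalized to ACTB, GAPDH and POLR2A.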
# [2] = read-out: Alkaline Phosphatase, Placental (ALPP) gene, ALPP (gene 250); assay: LTEA_HepaRG_ALPP: Life Technologies and Expression Analysis (LTEA) Assay for Alkaline Phosphatase, Placental (ALPP) gene using HepaRG (AID 2283468)
# In short: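 HepaRG cells plated 48 h, then exposed in duplicate for 48 h in serum-free induction medium to 8-point half-log series from 100 uM in 0.5% DMSO. ALPP mRNA by TaqMan qRT-PCR, normalized to ACTB/GAPDH/POLR2A; bidirectional fit versus DMSO.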
# [3] = read-out: Bcl-2 (BAD) gene, BAD (gene 572); assay: LTEA_HepaRG_BAD: Life Technologies and Expression Analysis (LTEA) Assay for Bcl-2 (BAD) gene using HepaRG (AID 2283469)
# In short: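 Differentiated human HepaRG cells in serum-free induction medium were exposed in duplicate for 48 h to eight concentrations (top 100 uM, half-log steps, 0.5% DMSO). BAD mRNA was quantified by qRT-PCR normalised to ACTB, GAPDH and POLR2A, with bidirectional fitting versus DMSO.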
# [4] = read-out: Bcl-2 (BAX) gene, BAX (gene 581); assay: LTEA_HepaRG_BAX: Life Technologies and Expression Analysis (LTEA) Assay for Bcl-2 (BAX) gene using HepaRG (AID 2283470)
# In short: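 Differentiated HepaRG cells exposed 48 h in serum-free induction medium, eight half-log concentrations from 100 uM, in duplicate, 0.5% DMSO vehicle. BAX mRNA by TaqMan qRT-PCR, normalised to ACTB, GAPDH and POLR2A.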
# [5] = read-out: adenosine kinase (ADK) gene, ADK (gene 132); assay: LTEA_HepaRG_ADK: Life Technologies and Expression Analysis (LTEA) Assay for adenosine kinase (ADK) gene using HepaRG (AID 2283471)
# In short: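 Following 48 h exposure of HepaRG cells in 0.5% DMSO (top concentration 100 uM, duplicate wells), ADK mRNA induction or suppression was measured by qRT-PCR, normalised to ACTB/GAPDH/POLR2A, and fitted bidirectionally relative to vehicle.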
# [6] = read-out: Alpha-fetoprotein (AFP) gene, AFP (gene 174); assay: LTEA_HepaRG_AFP: Life Technologies and Expression Analysis (LTEA) Assay for Alpha-fetoprotein (AFP) gene using HepaRG (AID 2283472)
# In short: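 Differentiated human HepaRG cells exposed 48 h in serum-free induction medium, 8-point half-log series from 100 uM in 0.5% DMSO, duplicate. AFP mRNA by qRT-PCR, normalized to ACTB, GAPDH, POLR2A; bidirectional fit vs DMSO.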
# BCL2L11 (gene 10018) = assay: LTEA_HepaRG_BCL2L11: Life Technologies and Expression Analysis (LTEA) Assay for Bcl-2 (BCL2L11) gene using HepaRG (AID 2283473)
# In short: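 Differentiated human HepaRG cells were exposed 48 h in serum-free induction medium to eight half-log concentrations up to 100 uM in 0.5% DMSO, in duplicate. BCL2L11 mRNA was quantified by TaqMan qRT-PCR, normalized to ACTB, GAPDH and POLR2A; induction or repression fitted versus DMSO.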
# [7] = read-out: Apoptosis regulator Bcl-2 (Homo sapiens) (UniProt P10415); assay: LTEA_HepaRG_BCL2: Life Technologies and Expression Analysis (LTEA) Assay for Bcl-2 gene using HepaRG (AID 2283475)
# In short: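 Differentiated human HepaRG cells in serum-free induction medium exposed 48 h, in duplicate, to 8-point half-log series from 100 uM in 0.5% DMSO. BCL2 mRNA by qRT-PCR (TaqMan/Fluidigm), normalized to ACTB, GAPDH, POLR2A; bidirectional fit against DMSO.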
# [8] = read-out: Bcl-2 (BID) gene, BID (gene 637); assay: LTEA_HepaRG_BID: Life Technologies and Expression Analysis (LTEA) Assay for Bcl-2 (BID) gene using HepaRG (AID 2283476)
# In short: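 Gene expression by qRT-PCR in HepaRG cells after 48 h exposure, duplicate wells, eight half-log concentrations topping at 100 uM in 0.5% DMSO. Normalized to ACTB, GAPDH, POLR2A; bidirectional fitting relative to DMSO.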
# Caspase-3 (Homo sapiens) = Caspase-3 (Homo sapiens) (UniProt P42574); assay: LTEA_HepaRG_CASP3: Life Technologies and Expression Analysis (LTEA) Assay for cysteine-aspartic acid protease (CASP3) using HepaRG (AID 2283477)
# In short: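 Differentiated HepaRG cells, plated 48 h, were treated in duplicate in serum-free induction medium for 48 h with eight half-log concentrations up to 100 uM in 0.5% DMSO. CASP3 mRNA measured by qRT-PCR, normalized to ACTB, GAPDH, POLR2A.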
# [9] = read-out: Cytochrome P450 (CYP24A1), CYP24A1 (gene 1591); assay: LTEA_HepaRG_CYP24A1: Life Technologies and Expression Analysis (LTEA) Assay for Cytochrome P450 (CYP24A1) using HepaRG (AID 2283478)
# In short: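 HepaRG cells plated 48 h, then exposed in duplicate in serum-free induction medium for 48 h to 8-point half-log series from 100 uM in 0.5% DMSO. CYP24A1 mRNA by Fluidigm qRT-PCR, normalized to ACTB, GAPDH, POLR2A; bidirectional fit versus DMSO.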
# [10] = read-out: Cytochrome P450 (CYP1A2), CYP1A2 (gene 1544); assay: LTEA_HepaRG_CYP1A2: Life Technologies and Expression Analysis (LTEA) Assay for Cytochrome P450 (CYP1A2) using HepaRG (AID 2283479)
# In short: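 Differentiated human HepaRG cells in serum-free induction medium exposed 48 hours in duplicate to 8 half-log concentrations from 100 uM, 0.5% DMSO. CYP1A2 mRNA quantified by qRT-PCR, normalized to ACTB, GAPDH and POLR2A; bidirectional fitting versus DMSO.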
# [11] = read-out: cysteine-aspartic acid protease (CASP8), CASP8 (gene 841); assay: LTEA_HepaRG_CASP8: Life Technologies and Expression Analysis (LTEA) Assay for cysteine-aspartic acid protease (CASP8) using HepaRG (AID 2283480)
# In short: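 Differentiated human HepaRG cells, plated 48 h then switched to serum-free induction medium, were exposed in duplicate for 48 h to 8 half-log concentrations up to 100 uM in 0.5% DMSO. CASP8 mRNA was quantified by qRT-PCR, normalized to ACTB/GAPDH/POLR2A.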
# [12] = read-out: Cytochrome P450 (CYP2B6), CYP2B6 (gene 1555); assay: LTEA_HepaRG_CYP2B6: Life Technologies and Expression Analysis (LTEA) Assay for Cytochrome P450 (CYP2B6) using HepaRG (AID 2283481)
# In short: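 Differentiated human HepaRG cells in serum-free induction medium, dosed in duplicate for 48 h over 8 half-log concentrations topping at 100 uM (0.5% DMSO). CYP2B6 mRNA measured by TaqMan qRT-PCR, normalized to ACTB, GAPDH, POLR2A; bidirectional fit versus DMSO.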
# [13] = read-out: Cytochrome P450 2C19 (Homo sapiens) (UniProt P33261); assay: LTEA_HepaRG_CYP2C19: Life Technologies and Expression Analysis (LTEA) Assay for CYP2C19 using HepaRG (AID 2283482)
# In short: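 Differentiated HepaRG cells in serum-free induction medium exposed 48 h in duplicate, 8 concentrations from 100 uM by half-log steps in 0.5% DMSO. CYP2C19 mRNA measured by TaqMan qRT-PCR, normalized to ACTB, GAPDH, POLR2A. Bidirectional fit versus DMSO.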
# CYP2C8 (gene 1558) = assay: LTEA_HepaRG_CYP2C8: Life Technologies and Expression Analysis (LTEA) Assay for CYP2C8 using HepaRG (AID 2283483)
# In short: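 Differentiated human HepaRG cells were exposed for 48 h in serum-free induction medium to eight half-log concentrations up to 100 uM in 0.5% DMSO, in duplicate. CYP2C8 mRNA was measured by TaqMan qRT-PCR, normalized to ACTB, GAPDH and POLR2A, and fitted bidirectionally against DMSO.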
# CYP2C9 (gene 1559) = assay: LTEA_HepaRG_CYP2C9: Life Technologies and Expression Analysis (LTEA) Assay for CYP2C9 using HepaRG (AID 2283484)
# In short: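 Differentiated human HepaRG cells were exposed 48 h in serum-free induction medium to eight half-log concentrations up to 100 uM in 0.5% DMSO. CYP2C9 mRNA was measured by qRT-PCR, normalized to ACTB, GAPDH and POLR2A, and fitted bidirectionally against DMSO.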
# CYP2E1 (gene 1571) = assay: LTEA_HepaRG_CYP2E1: Life Technologies and Expression Analysis (LTEA) Assay for CYP2E1 using HepaRG (AID 2283485)
# In short: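 HepaRG cells, plated 48 h, then exposed 48 h in serum-free induction medium to eight half-log concentrations from 100 uM in 0.5% DMSO, duplicate. CYP2E1 mRNA by qRT-PCR, normalized to ACTB/GAPDH/POLR2A; bidirectional fit versus DMSO.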
# CYP4A11 (gene 1579) = assay: LTEA_HepaRG_CYP4A11: Life Technologies and Expression Analysis (LTEA) Assay for CYP4A11 using HepaRG (AID 2283486)
# In short: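 Differentiated HepaRG cells, 48 h after plating, exposed in duplicate for 48 h to 8 half-log concentrations up to 100 uM in 0.5% DMSO in serum-free induction medium. CYP4A11 mRNA measured by TaqMan qRT-PCR, normalized to ACTB, GAPDH and POLR2A.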
# [14] = read-out: Apolipoprotein A-V (APOA5) gene, APOA5 (gene 116519); assay: LTEA_HepaRG_APOA5: Life Technologies and Expression Analysis (LTEA) Assay for Apolipoprotein A-V (APOA5) gene using HepaRG (AID 2283474)
# In short: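 Differentiated HepaRG cells in serum-free induction medium, exposed 48 h in duplicate to eight half-log concentrations topping at 100 uM (0.5% DMSO). APOA5 mRNA by Fluidigm TaqMan qRT-PCR, normalized to ACTB, GAPDH and POLR2A; bidirectional fit versus DMSO.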
# Caspase-3 (Homo sapiens), sequence (P42574 whole entry, looked up): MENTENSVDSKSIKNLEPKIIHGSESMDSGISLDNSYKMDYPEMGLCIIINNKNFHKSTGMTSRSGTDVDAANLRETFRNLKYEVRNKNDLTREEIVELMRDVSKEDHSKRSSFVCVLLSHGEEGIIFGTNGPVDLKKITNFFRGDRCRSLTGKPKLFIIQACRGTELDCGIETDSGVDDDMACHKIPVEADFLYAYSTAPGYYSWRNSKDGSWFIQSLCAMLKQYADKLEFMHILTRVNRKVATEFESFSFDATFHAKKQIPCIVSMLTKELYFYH
# Apoptosis regulator Bcl-2 (Homo sapiens), sequence (P10415 whole entry, looked up): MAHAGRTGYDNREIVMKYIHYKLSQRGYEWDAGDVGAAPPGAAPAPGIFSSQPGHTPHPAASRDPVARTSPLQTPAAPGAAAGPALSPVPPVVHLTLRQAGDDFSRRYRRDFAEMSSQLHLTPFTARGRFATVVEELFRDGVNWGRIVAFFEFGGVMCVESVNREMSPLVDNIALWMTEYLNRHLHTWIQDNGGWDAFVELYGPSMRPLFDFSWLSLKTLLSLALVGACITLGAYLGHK
# Cytochrome P450 2C19 (Homo sapiens), sequence (P33261 whole entry, looked up): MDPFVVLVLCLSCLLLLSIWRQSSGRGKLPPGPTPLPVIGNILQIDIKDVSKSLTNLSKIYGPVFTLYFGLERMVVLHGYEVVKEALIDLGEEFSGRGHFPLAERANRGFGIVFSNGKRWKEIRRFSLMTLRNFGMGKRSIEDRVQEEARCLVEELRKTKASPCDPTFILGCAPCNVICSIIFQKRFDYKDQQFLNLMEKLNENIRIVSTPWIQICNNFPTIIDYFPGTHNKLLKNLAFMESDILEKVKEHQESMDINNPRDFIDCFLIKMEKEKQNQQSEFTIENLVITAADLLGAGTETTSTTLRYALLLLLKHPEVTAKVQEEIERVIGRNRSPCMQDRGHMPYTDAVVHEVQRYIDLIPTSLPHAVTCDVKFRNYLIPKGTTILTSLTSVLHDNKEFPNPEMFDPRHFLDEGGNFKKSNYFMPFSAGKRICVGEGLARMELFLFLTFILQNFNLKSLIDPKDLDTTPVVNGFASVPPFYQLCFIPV
smiles,measurement,setting,value
COc1ccc(O)c(C(C)(C)C)c1,outcome,[1],inactive
same,outcome,[2],inactive
same,outcome,[3],inactive
same,outcome,[4],inactive
same,outcome,[5],inactive
same,outcome,[6],inactive
same,outcome,BCL2L11 (gene 10018),inactive
same,outcome,[7],inactive
same,outcome,[8],inactive
same,outcome,Caspase-3 (Homo sapiens),inactive
same,outcome,[9],inactive
same,outcome,[10],inactive
same,outcome,[11],inactive
same,outcome,[12],inactive
same,outcome,[13],inactive
same,outcome,CYP2C8 (gene 1558),inactive
same,outcome,CYP2C9 (gene 1559),inactive
same,outcome,CYP2E1 (gene 1571),inactive
same,outcome,CYP4A11 (gene 1579),inactive
CCSC(=O)N(CC)C1CCCCC1,outcome,[1],inactive
same,outcome,[2],inactive
same,outcome,[3],inactive
same,outcome,[4],inactive
same,outcome,[5],inactive
same,outcome,[6],inactive
same,outcome,BCL2L11 (gene 10018),inactive
same,outcome,[14],inactive
same,outcome,[7],inactive
same,outcome,[8],inactive
same,outcome,Caspase-3 (Homo sapiens),inactive
same,outcome,[9],inactive
same,outcome,[10],inactive
same,outcome,[11],inactive
same,AC50,[12],32.9 µM (active)
same,outcome,[13],inactive
same,outcome,CYP2C9 (gene 1559),inactive
same,outcome,CYP4A11 (gene 1579),inactive
Clc1ccc(C(Cl)(Cl)Cl)cc1,outcome,[1],inactive
same,outcome,[2],inactive
same,outcome,[3],inactive
same,outcome,[4],inactive
same,outcome,[5],inactive
same,outcome,[6],inactive
same,outcome,BCL2L11 (gene 10018),inactive
same,outcome,[14],inactive
same,outcome,[7],inactive
same,outcome,[8],inactive
same,outcome,Caspase-3 (Homo sapiens),inactive
same,outcome,[9],inactive
same,outcome,[10],inactive
same,outcome,[11],inactive
same,outcome,[12],inactive
same,outcome,CYP2C8 (gene 1558),inactive
same,outcome,CYP2C9 (gene 1559),inactive
same,outcome,CYP4A11 (gene 1579),inactive
